The compounds below were run against Mitogen-activated protein kinase 14 (Homo sapiens) (UniProt Q16539). Conditions: at 10 µM.
Chain of Mitogen-activated protein kinase 14 (Homo sapiens) (Q16539 whole entry): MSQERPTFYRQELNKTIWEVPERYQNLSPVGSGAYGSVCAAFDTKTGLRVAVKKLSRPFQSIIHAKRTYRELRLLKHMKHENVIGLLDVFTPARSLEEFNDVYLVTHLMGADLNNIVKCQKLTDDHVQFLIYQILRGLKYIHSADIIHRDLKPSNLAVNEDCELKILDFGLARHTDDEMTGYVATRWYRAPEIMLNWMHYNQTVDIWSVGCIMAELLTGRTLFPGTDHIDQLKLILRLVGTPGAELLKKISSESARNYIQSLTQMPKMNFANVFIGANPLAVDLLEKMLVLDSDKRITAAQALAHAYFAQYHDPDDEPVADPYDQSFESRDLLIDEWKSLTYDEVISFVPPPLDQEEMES

| SMILES | residual activity [%] |
| --- | --- |
| CC#CC(=O)Nc1cc2c(Nc3ccc(F)c(Cl)c3)ncnc2cn1 | 98 |
| Cn1cc(/C=C2\C(=O)Nc3ccc(S(N)(=O)=O)cc32)c2ccccc21 | 96 |
| NC(=O)c1ccc2[nH]c(-c3ccc(Oc4ccc(Cl)cc4)cc3)nc2c1 | 84 |
| COc1ccc(C(=O)Nc2sc3c(c2C(N)=O)CCCC3)cc1OC | 100 |
| Cn1cnc2cc3c(Nc4cccc(Br)c4)ncnc3cc21 | 25 |
| N#C/C(=C(\N)Sc1ccc(N)cc1)c1ccccc1C(F)(F)F | 82 |
| Nc1ccc2ncnc(NCCc3ccc(Oc4ccccc4)cc3)c2c1 | 91 |
| O=c1cc(-c2cccc3c2Sc2ccccc2S3)oc(N2CCOCC2)c1 | 99 |
| Cc1cc2ncc(-c3ccccc3)nc2cc1C | 82 |
| O=C(Nc1cccc(Nc2cc(Nc3cccc(C(F)(F)F)c3)ncn2)c1)C1CC1 | 40 |
| O=C1NC(=O)c2c1c1c3ccccc3[nH]c1c1[nH]c3cc(Br)ccc3c21 | 85 |
| O=C(Nc1cccc(Nc2nccc(Nc3cccc(C(F)(F)F)c3)n2)c1)C1CC1 | 59 |
| CC[n+]1c(/C=C/N(C)c2ccccc2)n(-c2ccccc2)c2ccc(-c3nc4ccccc4s3)cc21 | 73 |
| O=C1NC(=O)c2cc(Nc3ccc(F)cc3)c(Nc3ccc(F)cc3)cc21 | 23 |

Source: ChEMBL document CHEMBL2218924, “A broad activity screen in support of a chemogenomic map for kinase signalling research and drug discovery” (Biochem J, 2013)
